Only some compounds are listed: those with a hit (about 19% of all), similar ones and a draw of the others.
TDP1 cell noCPT: qHTS for Inhibitors of human tyrosyl-DNA phosphodiesterase 1 (TDP1): qHTS in cells in absence of CPT. Potency, µM (top dose mostly 46.2 µM), without a hit: top-dose activity change, negative = growth inhibition, hits mostly inhibitors. DT40 Tdp1-/- hTDP1 cells, no CPT, ATP luminescence, 48 h. hit rate 15% among 420,000; further: potency means the concentration at half of the fitted maximal effect; nearly all actives have a fitted effect of over 55% in size
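Seeded 400 DT40-hTDP1 cells/well (vehicle DMSO, no 20 nM CPT); pinned compounds; ≥48 hr at 37 °C; CellTiter-Glo luminescence as viability measure.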
HT1080 IDH1KD tx: HT-1080 IDH1 knockdown cell toxicity (counter line). HT-1080 IDH1 knockdown viability, ATP luminescence, 48 h. Potency, µM (top dose mostly 46.1 µM), without a hit: top-dose activity, negative = toxicity, usual class: cytotoxic. hit rate 2% among 360,000;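 further: potency means the concentration at half of the fitted maximal effect; 0% = DMSO wells and -100% = cell-free medium wells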
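In this qHTS, HT-1080 cells depleted of IDH1 are exposed for 48 h at 37 °C to compound titrations. Toxicity is scored from CellTiter-Glo luminescence, with DMSO as full viability and medium alone as none.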
IL1B secr inh: inflammasome signaling inhibition, IL-1 beta readout | THP-1 LPS/ATP IL-1B secretion, AlphaLISA, 16 h; stronger effect = lower value | activity change, % at 57.5 µM | hit rate 4.7% among 360,000 | AID 743279; in the data active means activity change below about -50%; inconclusive means mostly about -30% to -49%
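Secreted IL-1B measured by AlphaLISA bead assay after 16 h compound exposure of THP-1 cells; compounds (final up to 57.5 uM) added 1 h before LPS (250 ng/mL) and ATP (1.25 mM) stimulation; lower signal means less secretion.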
ELG1 DNA repair: blocks ELG1-dependent DNA repair in HEK293T cells | HEK293T ELG1-luciferase reporter, luminescence, 16 h; DNA damage induced by 5-fluorouridine | Potency, µM (highest dose often 46.1 µM), without a hit: at the highest dose activity change, negative = inhibition, actives largely listed as inhibitors | hit rate 2.3% among 330,000 | AID 504467; further: potency means the concentration at half of the fitted maximal effect; nearly all actives have a fitted effect of over 55% in size
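5-Fluorouridine DNA damage + compound/DMSO, 2,000 cells/well, 16 h, 37 °C/5% CO2. ONE-Glo, 30 min RT, luminescence. Readout = decrease in reporter signal.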
TDP1 cell CPT: DT40-hTDP1 cell growth loss with CPT; chicken DT40 Tdp1-/-;hTDP1 cells + 20 nM CPT, ATP luminescence, 48 h; Potency, µM (highest dose often 46.2 µM), for inactives: at the highest dose activity change, negative = growth inhibition, actives largely listed as inhibitors; hit rate 12% among 420,000; AID 686979; further: potency means the concentration at half of the fitted maximal effect; nearly all actives have a fitted effect of over 55% in size
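Chicken DT40 Tdp1-/- cells stably complemented with human TDP1 were seeded at 400 cells/well in medium containing 20 nM camptothecin, exposed to pin-transferred compounds, and grown at 37 °C for at least 48 hr. Viability was read as ATP luminescence.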
HT1080-NT tox: kills 2HG-producing HT-1080-NT fibrosarcoma cells; hit rate 1.6% among 360,000; HT-1080-NT fibrosarcoma viability, CellTiter-Glo ATP luminescence, 48 h; Potency, µM (doses to about 46.1 µM), for inactives: at the top dose activity, negative = less viability, usual class: cytotoxic;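 further: NT is the 2HG producing partner of a matched IDH1 knockdown line; potency means the concentration at half of the fitted maximal effect; 0% = DMSO-treated cells and -100% = media-only wells without cells; nearly all actives have a fitted effect of over 55% in size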
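750 cells/well, RPMI + 5% FBS; 2 h settle, compound pin-transfer, 48 h at 37 degrees C. CellTiter-Glo 10 min RT, luminescence. Normalized to DMSO and media-only wells.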
* marks the source's active call; other numbers are inactive results; ? = inconclusive; · = not tested or not shown; [ ] = dose if it differs, or a comment. Unless noted, the call rests on the fitted dose curve; in most records, active means well fitted curve in the direction sought with a large enough effect; inconclusive means small, poorly fitted or top-dose-only effect, or another doubt; inactive means no such curve, though single readings can be large; an effect the other way counts as inactive or inconclusive. Unless noted, on the % scale 0 is the no-effect control and ±100 the full control effect.

SMILES | TDP1 cell noCPT | HT1080 IDH1KD tx | IL1B secr inh | ELG1 DNA repair | TDP1 cell CPT | HT1080-NT tox
N#Cc1c(N)nc(Sc2ccc(Cl)cc2)c(C#N)c1-c1ccccc1Cl | 15µM* | ? | -96* | ? | 16µM* | ?
Cc1ccc2nc(SC(C)C(=O)N3CCOCC3)[nH]c2c1 (stereo unspecified) | 3% | 5% | -2 | ? | 4% | 3%
COc1ccc(/C=C/C(=O)N(C)c2ccccc2C(=O)O)cc1 | 8% | 14% | -1 | 13% | 4% | 3%
O=C(CCl)N=c1sccn1Cc1cccc2ccccc12 | 2.6µM* | 18µM* | -102* | -4% | 4.6µM* | ?
Cc1cc(C)nc(NS(=O)(=O)c2ccc(NS(=O)(=O)c3ccc(F)c(F)c3)cc2)n1 | 9% | -2% | 15 | · | 7% | 5%
Cc1cc([N+](=O)[O-])ccc1NCc1ccc2c(c1)OCCO2 | -27% | -18% | -51* | 25% | -30% | -27%
C1CCCCCC(NCCN2CCNCC2)CCCCC1 | 2.6µM* | 18µM* | ? | ? | 3.7µM* | 21µM*
COc1ccc(/C=N/NC(=O)c2ccncc2)cc1CN1CCOCC1 | -9% | 18% | · | -1% | -4% | 18%
CC(C)CC(=O)N(Cc1ccccc1)S(=O)(=O)c1ccc2c(c1)oc(=O)n2C | ? | · | · | · | -29% | ·
CN(C)c1ccc(C(=O)N/N=C/c2cc(Br)cc(Br)c2O)cc1 | 12µM* | ? | 105 | ? | 6.5µM* | ?
COc1cccc(Nc2nc(NCCO)c3ccccc3n2)c1 | 21µM* | ? | · | 16µM* | 4.6µM* | ?
Cc1cccc(NC(=O)c2c(C)oc3ncn(CC(C)C)c(=O)c23)n1 | 9.2µM* | · | · | · | 10µM* | ·
O=[N+]([O-])c1ccc(/C=N/NS(=O)(=O)c2ccc(Cl)cc2)o1 | 16µM* | -1% | -3 | 6% | 9.2µM* | -1%
C/C(=N\NC(=S)NCCc1ccccc1)c1ccc(C#N)cc1 | 13µM* | 7.1µM* | 3 | 0% | ? | 6.3µM*
O=C(Cn1c(C(=O)N2CCN(C3CCCCC3)CC2)cc2sccc21)c1ccccc1 | ? | ? | ? | -12% | ? | ?
CCC(C)NS(=O)(=O)c1ccc(NC(=O)C2CCN(C(=O)c3ccco3)CC2)cc1 (stereo unspecified) | ? | -12% | 0 | 0% | ? | 4%
COc1ccccc1NC(=O)Cn1c(=O)c(CNc2ccccc2)cc2cc(OC)c(OC)cc21 | 6.5µM* | · | · | · | 5.2µM* | ·
Cc1nn(C)cc1CN1CCOc2ccc(C(C)(O)COc3ccccc3)cc2C1 (stereo unspecified) | -19% | · | · | · | 25%[9.04 µM] | ·
Cc1ccc(C(NC(=O)C2CCCCC2)c2c(O)ccc3ccccc23)cc1 (stereo unspecified) | 21µM* | ? | -11 | -27% | 16µM* | -23%
O=C(CN1C(=O)COc2ccc(S(=O)(=O)Nc3ccccc3)cc21)Nc1cccc(Cl)c1 | ? | · | · | · | 16µM* | ·
O=C(CN1CCCCC1)Nc1cc(S(=O)(=O)N2CCOCC2)ccc1N1CCCC1 | -17% | 10% | -11 | 22% | -19% | -1%
O=C(C[n+]1cc(Br)cc(Br)c1)c1ccc(I)cc1 | -25% | · | · | · | -14% | ·

Screening results from PubChem.
